Measurements reported in PubChem BioAssay AID540325 (National Center for Advancing Translational Sciences (NCATS), 2011).
Some of the results follow. Calls of active or inactive are those of the source.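 Rule for the calls: active = inhibition at 10 µM of 30% or more; inconclusive = no clear call, values can overlap the other calls; inactive = inhibition at 10 µM under 30%.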

Target: DNA polymerase beta (Homo sapiens) (UniProt P06746)
Experiment: Inhibitors of DNA Polymerase Beta: Hit Validation in Radiolabeled Extension Assay
Details: radiolabeled primer extension gel assay, phosphorimager; at 10 µM; hits give high values
Source text: The base excision repair system in human cells is a target for therapeutic modulation of the response to irradiation treatment and DNA-damaging drugs. A key enzyme in this system is the bi-functional DNA polymerase known as DNA polymerase Beta (Pol Beta). […] Using an integrated approach involving discovery of small molecule probes for Pol Beta via HTS and medchem optimization in collaboration with the NIH Chemical Genomics Center, validation by crystallography and kinetics along with cell-based validation experiments, we will test the hypothesis that base excision repair can be strategically modulated in human cells by targeting Pol Beta. Thus, we anticipate the Pol Beta-specific probes emerging from this research will serve as starting points in the development of clinical agents for use in downregulation of DNA base excision repair during therapeutic interventions against cancer. This assay is an orthogonal follow-up assay that looks at radiolabeled primer extension and was carried out by the assay provider. NIH Chemical Genomics Center [NCGC] NIH Molecular Libraries Probe Centers Network [MLPCN] […]
A primer oligonucleotide is 5'-32P end-labeled using T4 polynucleotide kinase and 32P-[ATP]. […] Percent extension of substrate to product is measured using standard, quantitative phosphoimager analysis.

Row | SMILES | inhibition
1 | O=C(Nc1ccc(S(=O)(=O)Nc2nccs2)cc1)c1cc(-c2ccncc2)nc2ccccc12 | 96.4% (active)
